Test results as given in PubChem BioAssay (Tox21).
Inconclusive results are not listed. Activity calls are given as the source filed them. Unless noted, calls follow the shape of the dose curve; as a rule, active = well fitted curve in the direction sought with a large enough effect in the repeat runs; inconclusive = weak or mixed curves; inactive = no such curve, though single readings can be large; an effect the other way counts as inactive or inconclusive.

Legend:
[1] = target: Nuclear receptor subfamily 1 group I member 3 (Homo sapiens) (UniProt Q14994); assay: qHTS assay to identify small molecule agonists of the constitutive androstane receptor (CAR) signaling pathway (AID 1224839);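 also: HepG2 cells stably carrying human CAR and a CYP2B6 luciferase reporter; series mostly up to about 92 µM; nearly all actives have a fitted effect of over 15% in size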
Sequence of Nuclear receptor subfamily 1 group I member 3 (Homo sapiens) (Q14994 whole entry, looked up): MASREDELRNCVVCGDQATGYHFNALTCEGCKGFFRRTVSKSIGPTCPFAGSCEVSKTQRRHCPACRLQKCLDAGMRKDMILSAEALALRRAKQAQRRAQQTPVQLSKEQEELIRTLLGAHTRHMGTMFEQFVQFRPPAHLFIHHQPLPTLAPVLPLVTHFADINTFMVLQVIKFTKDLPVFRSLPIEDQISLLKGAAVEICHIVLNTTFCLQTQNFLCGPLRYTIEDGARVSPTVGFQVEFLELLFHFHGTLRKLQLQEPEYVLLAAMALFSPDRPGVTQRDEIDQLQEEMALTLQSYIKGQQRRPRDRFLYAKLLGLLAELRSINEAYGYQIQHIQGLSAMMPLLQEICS
In short: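 In this screen, CAR-driven CYP2B6 promoter activity is measured by luminescence in HepG2-CYP2B6-hCAR cells after 24 h with test compounds and 0.75 uM PK11195 (final concentration).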

[2] = qHTS assay to identify small molecule antagonists of the estrogen related receptor signaling pathway with the pleiotropic PPARgamma coactivator (PGC) from Tox21 10K library - cell viability counter screen (AID 1224840; active = well fitted cell-killing curve with a large enough effect in the repeat runs, not every such curve was filed as active; also: nearly all actives have a fitted effect of over 40% in size)
In short: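 Following seeding of 2,000 PGC/ERR cells/well and 6 hours' incubation, test compounds were delivered in DMSO. The plates then sat 17.5 hours at 37 C before a fluorogenic live-cell protease reagent (CellTiter-Fluor) was read after 30 min.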

[3] = target: Thyrotropin receptor (Homo sapiens) (UniProt P16473); assay: qHTS assay to identify small molecule agonists of the thyroid stimulating hormone receptor (TSHR) signaling pathway (AID 1224843; calls by dose curve; also: nearly all actives have a fitted effect of over 45% in size)
Sequence of Thyrotropin receptor (Homo sapiens) (P16473 whole entry, looked up): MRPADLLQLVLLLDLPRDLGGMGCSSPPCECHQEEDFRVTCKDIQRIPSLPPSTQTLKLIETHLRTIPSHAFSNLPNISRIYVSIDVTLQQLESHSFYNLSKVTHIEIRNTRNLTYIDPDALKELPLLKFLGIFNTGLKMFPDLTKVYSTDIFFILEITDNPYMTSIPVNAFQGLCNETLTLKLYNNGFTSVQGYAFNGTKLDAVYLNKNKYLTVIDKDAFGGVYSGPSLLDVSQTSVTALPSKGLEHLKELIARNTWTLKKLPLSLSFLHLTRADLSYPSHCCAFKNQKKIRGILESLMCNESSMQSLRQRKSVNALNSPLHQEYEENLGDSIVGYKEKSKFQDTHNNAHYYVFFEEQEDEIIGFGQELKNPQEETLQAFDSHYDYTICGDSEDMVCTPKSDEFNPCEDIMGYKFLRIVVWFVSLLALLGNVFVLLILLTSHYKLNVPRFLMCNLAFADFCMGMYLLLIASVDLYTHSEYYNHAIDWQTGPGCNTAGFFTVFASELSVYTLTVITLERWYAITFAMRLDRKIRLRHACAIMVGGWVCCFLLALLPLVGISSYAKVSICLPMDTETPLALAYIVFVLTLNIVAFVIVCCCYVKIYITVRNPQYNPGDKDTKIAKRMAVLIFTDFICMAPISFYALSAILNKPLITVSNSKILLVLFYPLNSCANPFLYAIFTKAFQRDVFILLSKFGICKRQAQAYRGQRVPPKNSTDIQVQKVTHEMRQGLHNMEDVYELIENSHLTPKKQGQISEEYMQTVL
In short: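 Steps: seed 800 TSHR-HEK293 cells per well; add test compound and hold 30 min at ambient temperature; dispense cAMP-d2 then anti-cAMP cryptate; incubate 1 h at ambient; measure fluorescence intensity.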

[4] = qHTS assay to identify small molecule agonists of the hypoxia (HIF-1) signaling pathway - cell viability counter screen (AID 1224844; calls by dose curve; also: nearly all actives have a fitted effect of over 50% in size)
In short: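 Cells (HRE-bla ME-180, 2,000 per well) sat 5 hrs at 37C, got compound for 17 hrs, were read for CCF4-AM FRET, and were finally lysed with CellTiter-Glo for a 30 min room-temperature luminescence read.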

[5] = qHTS assay to identify small molecule agonists of H2AX (AID 1224845; active = well fitted activation curve with a large enough effect in the signal ratio in the repeat runs, not every such curve was filed as active; the % refers to the signal ratio)
In short: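 Wild-type CHO-K1 cells, plated overnight, exposed 3hr at 37C to 15 concentrations (0.76% DMSO final). Lysed, then HTRF anti-pH2AX (S139) cryptate and anti-H2AX-d2 antibodies, 24 hr room temperature; 665/620 nm emission read.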

[6] = qHTS assay to identify small molecule agonists of the hypoxia (HIF-1) signaling pathway (AID 1224846; active = well fitted activation curve with a large enough effect in the signal ratio in the repeat runs, not every such curve was filed as active; the % refers to the signal ratio)
In short: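 A low-serum medium (0.5% dialyzed FBS) holding 2,000 HRE-bla ME-180 cells per well is preincubated for 5 hrs, dosed with compounds by pintool, and kept a further 17 hrs at 37C, 5% CO2 before CCF4-AM FRET detection of beta-lactamase.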

[7] = qHTS assay to identify small molecule agonists of H2AX - cell viability counter screen (AID 1224847; calls by dose curve; also: top concentration of the series differs between compounds; nearly all actives have a fitted effect of over 30% in size)
In short: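 Read-out: CellTiter-Glo luminescence, 30 min RT. Cells: wild-type CHO-K1, 1000/well, 10% FBS, plated overnight at 37C. Treatment: 15 concentrations, 3 hr, 37C, 0.76% DMSO.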

[8] = qHTS RealTime-Glo MT Cell Viability Assay in HepG2 cells - 24 hour (AID 1224867); also: nearly all actives have a fitted effect of over 50% in size
In short: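 qHTS, HepG2, 600 cells/well, RealTime-Glo (NanoLuc + prosubstrate) added with cells; 5 h preincubation; DMSO compound addition; 37 C; luminescence at 0/8/16/24/32/40 h.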

[9] = A CellTox Green Cytotoxicity Assay to monitor cytotoxicity in HEK293 cells - 0 hour (AID 1224869); also: nearly all actives have a fitted effect of over 50% in size
In short: (§1)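 Fluorescence intensity, read at 0, 8, 16, 24, 32 and 40 h of compound treatment, reflected dye binding to DNA of dead HEK293 cells; compounds (23 nL, DMSO) were added 5 h after plating cells with reagent.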

[10] = qHTS RealTime-Glo MT Cell Viability Assay in HepG2 cells - 40 hour (AID 1224870); also: nearly all actives have a fitted effect of over 50% in size
In short: (§2)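 HepG2 cells (600/well) mixed with RealTime-Glo MT reagent, settled 5 h at 37 C/5% CO2 before compound addition. Nonlytic NanoLuc luminescence from viable-cell prosubstrate reduction read repeatedly during 40 h treatment at 37 C.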

[11] = A CellTox Green Cytotoxicity Assay to monitor cytotoxicity in HEK293 cells - 40 hour (AID 1224871); also: nearly all actives have a fitted effect of over 45% in size
In short: as §1

[12] = qHTS RealTime-Glo MT Cell Viability Assay in HEK293 cells - 16 hour (AID 1224872)
In short: (§3)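 Assay medium contained NanoLuc luciferase plus cell-permeant prosubstrate, added with HEK293 cells at 600 cells/well. After 5 h at 37 C/5% CO2 compounds were added; plates stayed at 37 C for 40 h with serial luminescence reads.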

[13] = qHTS RealTime-Glo MT Cell Viability Assay in HepG2 cells - 8 hour (AID 1224873); also: nearly all actives have a fitted effect of over 55% in size
In short: as §2

[14] = qHTS RealTime-Glo MT Cell Viability Assay in HEK293 cells - 40 hour (AID 1224874); details: RealTime-Glo luminescence; max response: hits give low values; also: nearly all actives have a fitted effect of over 50% in size
In short: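 Viable HEK293 cells reduce a cell-permeant prosubstrate; the product diffuses out and is consumed by NanoLuc in the medium to give light. Compounds went in after a 5 h incubation and plates were read over the treatment course.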

[15] = A CellTox Green Cytotoxicity Assay to monitor cytotoxicity in HEK293 cells - 24 hour (AID 1224875); also: series mostly up to about 77 µM; nearly all actives have a fitted effect of over 45% in size
In short: as §1

[16] = qHTS RealTime-Glo MT Cell Viability Assay in HEK293 cells - 32 hour (AID 1224868)
In short: as §3
% is scaled to controls: 0 for no effect and ±100 for the full control effect.

O=C(Cn1ccnc1[N+](=O)[O-])NCc1ccccc1
inactive: Potency [1] | outcome [2] | outcome [3] | outcome [4] | outcome [5] | outcome [6] | outcome [7] | outcome [8] | Potency [9] | outcome [10] | Potency [11] | Potency [12] | outcome [13] | max response [14] -1.45% | Potency [15]

CC(C)NC(=O)c1ccc(C=O)cc1
inactive: Potency [1] | outcome [2] | outcome [3] | outcome [4] | outcome [5] | outcome [6] | outcome [7] | outcome [8] | Potency [16] | Potency [9] | Potency [11] | Potency [12] | outcome [13] | max response [14] 0.577% | Potency [15]

NCCOCCN
inactive: Potency [1] | outcome [2] | outcome [3] | outcome [4] | outcome [5] | outcome [6] | outcome [7] | outcome [8] | Potency [16] | Potency [9] | outcome [10] | Potency [11] | max response [14] 1.68% | Potency [15]

Cc1cccc(Cl)c1
inactive: Potency [1] | outcome [2] | outcome [3] | outcome [4] | outcome [5] | outcome [6] | outcome [7] | outcome [8] | Potency [16] | Potency [9] | outcome [10] | Potency [11] | outcome [13] | max response [14] 0.996%

COC(=O)CCCCC(CCSS/C(CCO)=C(\C)N(C=O)Cc1cnc(C)nc1N)SC(C)=O (configuration not stated)
inactive: Potency [1] | outcome [2] | outcome [3] | outcome [4] | outcome [5] | outcome [6] | outcome [7] | outcome [8] | Potency [16] | Potency [9] | Potency [11] | Potency [12] | max response [14] 3.28% | Potency [15]

CCC(C)C(C)=O (configuration not stated)
inactive: Potency [1] | outcome [2] | outcome [3] | outcome [4] | outcome [5] | outcome [6] | outcome [7] | outcome [8] | Potency [16] | Potency [9] | Potency [11] | Potency [12] | outcome [13] | max response [14] 0.997% | Potency [15]

N#Cc1ccccc1O
inactive: Potency [1] | outcome [2] | outcome [3] | outcome [4] | outcome [5] | outcome [6] | outcome [8] | Potency [16] | Potency [9] | outcome [10] | Potency [11] | Potency [12] | outcome [13] | max response [14] 15.1% | Potency [15]

O=C(O)CSCC(=O)NC1CCSC1=O (configuration not stated)
inactive: Potency [1] | outcome [2] | outcome [3] | outcome [4] | outcome [5] | outcome [6] | outcome [8] | Potency [9] | outcome [10] | Potency [11] | Potency [12] | outcome [13] | max response [14] -1.55% | Potency [15]

Cc1ccc(C(=O)O)cc1[N+](=O)[O-]
inactive: Potency [1] | outcome [2] | outcome [3] | outcome [4] | outcome [5] | outcome [6] | outcome [8] | Potency [16] | Potency [9] | outcome [10] | Potency [11] | Potency [12] | max response [14] 6.44% | Potency [15]

CCO
inactive: Potency [1] | outcome [2] | outcome [3] | outcome [4] | outcome [5] | outcome [6] | outcome [8] | Potency [9] | outcome [10] | Potency [11] | Potency [12] | outcome [13] | max response [14] 0.927% | Potency [15]

COC(=O)c1ccccc1C(=O)O
inactive: Potency [1] | outcome [2] | outcome [3] | outcome [4] | outcome [5] | outcome [6] | outcome [8] | Potency [16] | Potency [9] | outcome [10] | Potency [11] | max response [14] -0.818% | Potency [15]

O=C(O)CONC(=O)c1ccccc1
inactive: Potency [1] | outcome [2] | outcome [3] | outcome [4] | outcome [5] | outcome [6] | outcome [8] | Potency [16] | Potency [9] | outcome [10] | Potency [11] | Potency [12] | outcome [13] | max response [14] 1.73% | Potency [15]

C#CCN[C@@H]1CCc2ccccc21
inactive: Potency [1] | outcome [2] | outcome [3] | outcome [4] | outcome [5] | outcome [6] | outcome [8] | Potency [9] | outcome [10] | Potency [11] | outcome [13] | max response [14] -4.89% | Potency [15]

C=CCSSCCC
inactive: Potency [1] | outcome [2] | outcome [3] | outcome [4] | outcome [5] | outcome [6] | outcome [7] | outcome [8] | Potency [9] | Potency [11] | outcome [13] | Potency [15]

CCCCCCC1(C)CCC(=O)O1 (configuration not stated)
inactive: Potency [1] | outcome [2] | outcome [3] | outcome [4] | outcome [5] | outcome [6] | outcome [8] | Potency [16] | Potency [9] | outcome [10] | Potency [11] | Potency [12] | outcome [13] | max response [14] 3.32% | Potency [15]
